# This is part of a sample that, as a whole, favours compounds with a hit. Of some 83,000 tested, about 20% had one in any assay.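 A percent growth of 40 corresponds to 60% growth inhibition; 0 means no net growth; -100 means all cells died. Active threshold: below 10.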 Unmarked numbers belong to inactive results. Activity calls are given as the source filed them.
# Key:
# Assay in all cases: NCI-60 one-dose screen, 48 h (100 = growth as untreated, 0 = no growth, -100 = all killed)
# Conditions in all cases: 10 µM unless noted
# NCI-H23 lung = system: NCI-H23 lung
# NCI-H226 lung = system: NCI-H226 lung
# NCI-H322M lung = system: NCI-H322M lung
# HOP-62 NSCLC = system: HOP-62 NSCLC
# NCI-H460 lung = system: NCI-H460 lung
# HOP-92 NSCLC = system: HOP-92 NSCLC
# NCI-H522 lung = system: NCI-H522 lung
# A549/ATCC NSCLC = system: A549/ATCC NSCLC
# 786-0 renal = system: 786-0 renal
# COLO 205 colon = system: COLO 205 colon
# DU-145 prostate = system: DU-145 prostate
# K-562 leukemia = system: K-562 leukemia
# MALME-3M melanoma = system: MALME-3M melanoma
# MDA-MB-231 breast = system: MDA-MB-231 breast
# RXF 393 renal = system: RXF 393 renal
# SF-268 CNS = system: SF-268 CNS
# SF-295 CNS = system: SF-295 CNS
# SF-539 CNS = system: SF-539 CNS
# UACC-257 melanoma = system: UACC-257 melanoma
# M14 melanoma = system: M14 melanoma
Structure (SMILES),growth (NCI-H23 lung),growth (NCI-H226 lung),growth (NCI-H322M lung),growth (HOP-62 NSCLC),growth (NCI-H460 lung),growth (HOP-92 NSCLC),growth (NCI-H522 lung),growth (A549/ATCC NSCLC),growth (786-0 renal),growth (COLO 205 colon),growth (DU-145 prostate),growth (K-562 leukemia),growth (MALME-3M melanoma),growth (MDA-MB-231 breast),growth (RXF 393 renal),growth (SF-268 CNS),growth (SF-295 CNS),growth (SF-539 CNS),growth (UACC-257 melanoma),growth (M14 melanoma)
Nc1ncnc2c1N=C(c1ccc(F)cc1)CC(c1cccc(Nc3ccnc4cc(Cl)ccc34)c1)N2 (stereo not given),77.9%,91.5%,89.6%,73.5%,81.3%,67.8%,99.7%,83.5%,61.9%,49.8%,85.9%,26.7%,91.1%,75.2%,39.1%,62%,72.1%,80.6%,106%,72.1%
CCCC(O)Cn1ncc(C(=O)OCC)c1NC(=O)NCc1cccc(C(F)(F)F)c1 (stereo not given),80.1%,103%,84.3%,88.2%,103%,58.8%,46.5%,95%,80.1%,109%,99.8%,46.9%,92%,95.1%,113%,103%,93.8%,94.3%,101%,58.5%
C=C1C(=O)O[C@H]2[C@H]1CC/C(COC(=O)NCc1ccc(Cn3c(=O)sn(-c4ccccc4)c3=O)cc1)=C\CC[C@@]1(C)O[C@@H]21,91.7%,55.1%,92.7%,126%,81.3%,10.3%,-70.6% (active),114%,39.7%,3.5% (active),23.3%,1.19% (active),-9.16% (active),47.2%,6.99% (active),46.6%,108%,29%,68.3%,14.4%
CC1=C(Cl)C(=O)c2cc(C)ccc2C1=O,100%,86.3%,94.4%,105%,115%,88.5%,93%,101%,102%,114%,115%,102%,114%,103%,84.9%,88%,108%,116%,106%,112%
C=C1C(=O)O[C@H]2[C@H]1CC/C(COC(=O)NCc1ccc(Cn3c(=O)sn(-c4ccc(I)cc4)c3=O)cc1)=C\CC[C@@]1(C)O[C@@H]21,94.8%,89.6%,101%,97.8%,91.9%,54.9%,2.14% (active),94.9%,75.2%,36.9%,47.9%,7.33% (active),82.3%,73.5%,61.2%,87.1%,99.8%,98.7%,75.7%,73.1%
COc1ccc(/C=N/NC(=O)Cn2c(-c3ccc(S(C)(=O)=O)cc3)nc3ccccc32)cc1,95.5%,99.6%,91.3%,107%,102%,94.1%,92.9%,113%,99.3%,111%,111%,98.9%,89%,95.8%,104%,102%,93.1%,96.4%,112%,92.1%
CCN(CC)CCOc1ccc2c(-c3ccccc3)c(-c3ccc(OC)cc3)c(=O)oc2c1,70.3%,85.2%,122%,95%,57.4%,63.9%,66.8%,70.6%,65.9%,-38.8% (active),95.6%,25%,83%,67.3%,50.9%,89.8%,62.9%,58.7%,18.1%,-7.02% (active)
Cc1nc2sc(C(=O)Nc3cccc4ccccc34)c(N)c2cc1C(=O)c1ccccc1,40.2%,68.3%,62.4%,42.5%,7.31% (active),77.6%,15.5%,23.5%,42.5%,-2.82% (active),18.3%,9.45% (active),58.5%,15.2%,22.6%,53.4%,10.4%,-12.1% (active),72.7%,12.4%
CCOc1ccc(NC(=O)Nc2ccc(OCC)cc2)cc1,106%,104%,104%,98.2%,106%,106%,103%,95.9%,108%,104%,106%,97.6%,100%,110%,114%,104%,95.7%,97.2%,113%,109%
Nc1c(Cl)cc(/C=C2\C=Cc3ccccc32)cc1Cl,97.4%,98.7%,106%,102%,112%,99.6%,93.1%,92.7%,102%,102%,97.8%,100%,119%,113%,103%,105%,115%,97.5%,98.3%,105%
CSc1ccc2c3c(n(C[C@H](O)CO)c(=O)c2c1)-c1ccccc1C3=O,38.1%,12.8%,74.3%,21.5%,6.06% (active),106%,43.7%,14.5%,27%,54.2%,22%,20.7%,74.4%,108%,79.7%,44%,14.3%,10.3%,85.5%,52.2%
N#Cc1c(-c2ccccc2)cc(-c2ccccc2)n(CCCCC(=O)NO)c1=O,25.8%,9.98% (active),92.2%,21.1%,73%,15.7%,19.3%,41.7%,7% (active),43.3%,20.2%,6.77% (active),11.5%,25.6%,-16.5% (active),43%,1.64% (active),24.3%,35.8%,19.1%
C=C1C(=O)O[C@H]2[C@H]1CC/C(COC(=O)C(=O)c1c[nH]c3ccc(Cl)cc13)=C\CC[C@@]1(C)O[C@@H]21,-55.7% (active),-73% (active),-76.2% (active),-53.1% (active),-72.9% (active),-92.8% (active),-48.4% (active),-82.2% (active),-99.1% (active),-51.9% (active),-96.2% (active),2.92% (active),-75.7% (active),-74.8% (active),-92.9% (active),-81.3% (active),-10.6% (active),-78.5% (active),-75.9% (active),-83.1% (active)
Cc1ccc(S(=O)(=O)OCC#CCOS(=O)(=O)c2ccc(C)cc2)cc1,59.3%,84.3%,93.9%,-12.9% (active),13.4%,40.2%,-65.4% (active),17.1%,74.5%,52.6%,52.2%,40.2%,-65.9% (active),57.9%,58.6%,53.8%,42.2%,81.9%,66.8%,43.6%
Cc1cccc(-c2nc(C(C)C)sc2-c2ccnc(NCCCNS(=O)(=O)c3ccc(Cl)cc3)c2)c1,84.9%,81.4%,95.1%,91.6%,70.1%,83.1%,55.4%,74.8%,76.3%,60.8%,78.2%,30.5%,99.9%,76.5%,103%,67.4%,80.7%,84.2%,113%,82.2%

# From PubChem BioAssay (NCI)
